Source: PubChem BioAssay (NCATS)
Inconclusive results are not listed. Calls of active or inactive are those of the source. Unless noted, calls follow the shape of the dose curve; as a rule, active = well fitted cell-killing curve with a large enough effect; inconclusive = small, poorly fitted or top-dose-only effect, or effect the other way; inactive = no such curve, though single readings can be large or run the other way.

Experiments:
[1] = Quantitative High-Throughput drug screen in 47 multiple myeloma cell lines against the NCATS MIPE library collection: KMS28PE_JCRB cell viability assay (AID 1918983); also: potency is read from the fitted curve at half-maximal effect; nearly all actives have a fitted effect of over 35% in size
Method in brief: (§1)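 MIPE 4.0 approved/investigational drugs; 500 cells/well; 48 h 37 °C humidified 5% CO2; CTG luminescence readout; DMSO = 100%, media = 0% viability.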

[2] = Quantitative High-Throughput drug screen in 47 multiple myeloma cell lines against the NCATS MIPE library collection: L363_DSMZ cell viability assay (AID 1918984); also: potency is read from the fitted curve at half-maximal effect; nearly all actives have a fitted effect of over 40% in size
Method in brief: as §1

[3] = Quantitative High-Throughput drug screen in 47 multiple myeloma cell lines against the NCATS MIPE library collection: KMS34_JCRB cell viability assay (AID 1918985); also: potency is read from the fitted curve at half-maximal effect; nearly all actives have a fitted effect of over 40% in size
Method in brief: as §1

[4] = Quantitative High-Throughput drug screen in 47 multiple myeloma cell lines against the NCATS MIPE library collection: OCIMY7_PLB cell viability assay (AID 1918987); also: potency is read from the fitted curve at half-maximal effect; nearly all actives have a fitted effect of over 65% in size
Method in brief: as §1

[5] = Quantitative High-Throughput drug screen in 47 multiple myeloma cell lines against the NCATS MIPE library collection: OPM1_PLB cell viability assay (AID 1918989); also: potency is read from the fitted curve at half-maximal effect; nearly all actives have a fitted effect of over 40% in size
Method in brief: as §1

[6] = Quantitative High-Throughput drug screen in 47 multiple myeloma cell lines against the NCATS MIPE library collection: SKMM1_PLB cell viability assay (AID 1919863); details: SKMM1 myeloma viability, CellTiter-Glo ATP, 48 h; viability: stronger effect = lower value; also: potency is read from the fitted curve at half-maximal effect; nearly all actives have a fitted effect of over 35% in size
Method in brief: as §1

[7] = Quantitative High-Throughput drug screen in 47 multiple myeloma cell lines against the NCATS MIPE library collection: U266_ATCC cell viability assay (AID 1919864); also: potency is read from the fitted curve at half-maximal effect; nearly all actives have a fitted effect of over 35% in size
Method in brief: as §1

[8] = Quantitative High-Throughput drug screen in 47 multiple myeloma cell lines against the NCATS MIPE library collection: XG6_PLB cell viability assay (AID 1919865); also: potency is read from the fitted curve at half-maximal effect; nearly all actives have a fitted effect of over 40% in size
Method in brief: as §1

[9] = Quantitative High-Throughput drug screen in 47 multiple myeloma cell lines against the NCATS MIPE library collection: XG1_PLB cell viability assay (AID 1919866); also: potency is read from the fitted curve at half-maximal effect; nearly all actives have a fitted effect of over 35% in size
Method in brief: as §1

[10] = Quantitative High-Throughput drug screen in 47 multiple myeloma cell lines against the NCATS MIPE library collection: VP6_DJ cell viability assay (AID 1919867)
Method in brief: as §1

[11] = Quantitative High-Throughput drug screen in 47 multiple myeloma cell lines against the NCATS MIPE library collection: PE2_PLB cell viability assay (AID 1919869)
Method in brief: as §1

[12] = Quantitative High-Throughput drug screen in 47 multiple myeloma cell lines against the NCATS MIPE library collection: PCM6_Riken cell viability assay (AID 1919870); also: potency is read from the fitted curve at half-maximal effect; nearly all actives have a fitted effect of over 30% in size
Method in brief: as §1

[13] = Quantitative High-Throughput drug screen in 47 multiple myeloma cell lines against the NCATS MIPE library collection: RPMI8226_ATCC cell viability assay (AID 1919871); also: potency is read from the fitted curve at half-maximal effect; nearly all actives have a fitted effect of over 30% in size
Method in brief: as §1

[14] = Quantitative High-Throughput drug screen in 47 multiple myeloma cell lines against the NCATS MIPE library collection: OPM2_DSMZ cell viability assay (AID 1919872); also: potency is read from the fitted curve at half-maximal effect; nearly all actives have a fitted effect of over 30% in size
Method in brief: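 CellTiter-Glo ATP luminescence gave viability after 48 h compound treatment at 37C of 500 multiple myeloma cells per well. Normalisation used DMSO-only wells as 100% and media-only wells as 0% viability; primary qHTS of approved and investigational drugs.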

[15] = Quantitative High-Throughput drug screen in 47 multiple myeloma cell lines against the NCATS MIPE library collection: KMS28BM_JCRB cell viability assay (AID 1919874)
Method in brief: as §1

[16] = qHTS drug screen for cell cycle checkpoint inhibitors in PARPi-resistant BRCA-mutant ovarian cancer cell lines. (AID 1963452; calls by dose curve); details: PEO1/OlaR viability, CellTiter-Glo luminescence, 96 h, stronger effect = lower value
Method in brief: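 PEO1, PEO4 and PEO1/OlaR ovarian cancer cells, 600 per well, exposed 96 h at 37C to a dilution series. Viability read by CellTiter-Glo luminescence, normalized to DMSO and empty wells; activity summarized as Z-AUC.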

[17] = qHTS for identification of novel therapeutic agents for treatment of microphthalmiaassociated transcription factor (MiT) renal cell carcinoma (RCC) (AID 1963991; calls by dose curve; also: potency is read from the fitted curve at half-maximal effect); details: CellTiter-Glo, 48 h; for Potency: active = Z-AUC below -0.8 in all three lines; for z-score: stronger effect = lower value
Method in brief: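 Three TFE3-fusion RCC cell lines (UOK109, UOK124, UOK145), 500 cells/well, were exposed to the 1912-compound MIPE 4.0 library for 48 hours at 37 C. Viability was read by CellTiter-Glo luminescence, normalised to DMSO (100%) and empty wells (0%), with 11-concentration curve fits.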

[18] = Quantitative High-Throughput drug screen in 47 multiple myeloma cell lines against the NCATS MIPE library collection: UTMC2_PLB cell viability assay (AID 1919868); details: CellTiter-Glo ATP luminescence, 48 h; viability (% of DMSO control): at 45.8 µM (top of the series) unless noted; also: potency is read from the fitted curve at half-maximal effect; nearly all actives have a fitted effect of over 55% in size
Method in brief: as §1

[19] = Quantitative High-Throughput drug screen in 47 multiple myeloma cell lines against the NCATS MIPE library collection: KMS11_JCRBsus cell viability assay (AID 1919873); also: potency is read from the fitted curve at half-maximal effect; nearly all actives have a fitted effect of over 50% in size
Method in brief: as §1

[20] = Quantitative High-Throughput drug screen in 47 multiple myeloma cell lines against the NCATS MIPE library collection: OCIMY5_PLB cell viability assay (AID 1918988); also: potency is read from the fitted curve at half-maximal effect; nearly all actives have a fitted effect of over 65% in size
Method in brief: as §1

[21] = measured here: PEO1 parental Z-AUC
[22] = TFE3-RCC UOK109 viability, measured here: UOK109 Z-AUC
[23] = TFE3-RCC viability, measured here: UOK124 Z-AUC
[24] = TFE3-RCC viability, measured here: UOK145 Z-AUC

CC(C)c1cc(-c2n[nH]c(=O)n2-c2ccc3c(ccn3C)c2)c(O)cc1O
0.105: Z-AUC ([16]; measured here: PEO4 Z-AUC)
-1.34: z-score [17, 22]
active: Potency [1] 0.0132 µM | Potency [2] 0.0118 µM | Potency [3] 0.0264 µM | Potency [4] 11.8 nM | Potency [5] 29.6 nM | Potency [6] 0.0743 µM | Potency [7] 0.0372 µM | Potency [8] 0.059 µM | Potency [9] 0.0296 µM | Potency [10] 0.0209 µM | Potency [11] 0.0372 µM | Potency [12] 23.5 nM | Potency [13] 37.2 nM | Potency [14] 41.8 nM | Potency [15] 0.0418 µM | Potency ([17]; TFE3-RCC UOK109 viability) 74.3 nM
-0.923: z-score [17, 23]
inactive: Z-AUC [16] -0.89
-1.07: Z-AUC [16, 21]
-1.27: z-score [17, 24]

Cc1cc(Nc2cc(NC(=O)c3c(Cl)cccc3Cl)ccn2)nc(N)n1
-1.26: Z-AUC [16, 21]
active: Potency [1] 26.4 µM | Potency [2] 1.66 µM | Potency [3] 1.18 µM | Potency [4] 590 nM | Potency [7] 6.62 µM | Potency [8] 4.69 µM | Potency [9] 1.18 µM | Potency [10] 1.66 µM | Potency [18] 2.96 µM | Potency [11] 2.96 µM | Potency [12] 2350 nM | Potency [19] 372 nM
inactive: Z-AUC [16] -0.241
-0.959: Z-AUC ([16]; measured here: PEO4 Z-AUC)

Cc1ccc(-c2ncn(-c3ccc(Nc4nccc(-c5cccc(N6CCOCC6)c5)n4)cc3)n2)cn1
inactive: Z-AUC [16] -1.4
-1.65: Z-AUC ([16]; measured here: PEO4 Z-AUC)
-1.3: z-score [17, 22]
-2.09: Z-AUC [16, 21]
-2.07: z-score [17, 23]
active: Potency [1] 0.148 µM | Potency [2] 0.0743 µM | Potency [3] 0.166 µM | Potency [20] 52.6 nM | Potency [5] 83.3 nM | Potency [6] 0.235 µM | Potency [7] 0.132 µM | Potency [8] 0.132 µM | Potency [9] 0.0935 µM | Potency [10] 0.0296 µM | Potency [18] 0.187 µM | Potency [11] 0.372 µM | Potency [12] 37.2 nM | Potency [13] 132 nM | Potency [14] 296 nM | Potency [19] 74.3 nM | Potency ([17]; TFE3-RCC UOK109 viability) 264 nM
-1.38: z-score [17, 24]

C[C@@H](Oc1cc(-c2cnn(C3CCNCC3)c2)cnc1N)c1c(Cl)ccc(F)c1Cl
-0.116: Z-AUC ([16]; measured here: PEO4 Z-AUC)
inactive: Z-AUC [16] 0.111
-0.187: Z-AUC [16, 21]
active: Potency [1] 11.8 µM | Potency [2] 4.69 µM | Potency [3] 11.8 µM | Potency [20] 5260 nM | Potency [5] 5900 nM | Potency [6] 7.43 µM | Potency [7] 14.8 µM | Potency [8] 2.35 µM | Potency [9] 4.69 µM | Potency [10] 4.18 µM | Potency [18] 2.35 µM | Potency [11] 6.62 µM | Potency [13] 13200 nM | Potency [14] 18700 nM | Potency [15] 8.33 µM

CNc1nccc(-c2cccnc2Oc2cc(C(=O)Nc3cccc(C(F)(F)F)c3)ccc2C)n1
-0.637: Z-AUC [16, 21]
active: Potency [1] 20.9 µM | Potency [2] 14.8 µM | Potency [3] 14.8 µM | Potency [4] 1660 nM | Potency [5] 13200 nM | Potency [6] 18.7 µM | Potency [7] 16.6 µM | Potency [8] 2.35 µM | Potency [9] 2.35 µM | Potency [10] 5.26 µM | Potency [18] 14.8 µM | Potency [11] 6.62 µM | Potency [19] 18700 nM | Potency [15] 23.5 µM
inactive: Z-AUC [16] 0.523
0.0306: Z-AUC ([16]; measured here: PEO4 Z-AUC)
